22 sequences from the supplement of paper PMC6555819 can be followed below.

For this assay, the system named is PPARg:RXRa 90nM:30nM, anti-RXR (NR concentration 90 nM, RXRa partner concentration 30 nM). As to the kind of experiment: PBM binding z-score (relative to random genomic background probes); higher = stronger binding; sequences stand for … in GC…GCGATTGACAGCGTAGAATGAAGG
Summed up:
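Custom Agilent 4×180K protein-binding microarrays carried double-stranded probes. Their 34-nt variable regions held direct-repeat seeds, single-nucleotide variants, half-site ablations and random human genomic background sequences. Arrays were incubated 1 h with ligand-free nuclear receptor dimers in PBS pH 7.4, 2% milk, 0.02% Triton X-100, 1 mM DTT, 0.2 mg/mL BSA and 0.4 mg/ml salmon testes DNA. Antibodies against each partner (one per run) detected binding, and scanned fluorescence was regression-normalized. Binding z-scores use random background probes as reference.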
Regarding CCTAGCAGGCCAATCTGGGTGACTCAAGGCTTGA, the PBM binding z-score was -0.00968.

In turn, CGAACTAGGTCAGAACTGGACAGTGAAGGATGAT showed a PBM binding z-score of 3.68.

The sequence GGAACGAGGGCATTCGAGTTGATGGCATGGCGAT had a PBM binding z-score of -0.326.

Consider TCAGACAGGTGAAGGTAACTCCGGTACGCAGTCG, for which the PBM binding z-score came out at 2.96.

The sequence CGTCCCAGGTCAATGCTAGGTCAGTGAAAGCATT displayed a PBM binding z-score of 1.97.

Consider TCATATAGGTAAACAGGTGGAAGTCCGTAAGTTA, for which the PBM binding z-score stood at 3.06.

In turn, CCAGACAGGTGAAAGGTAACCCAGTCTGGTACGC had a PBM binding z-score of 5.97.

In turn, CTACCAAGCTGAACAAGGTCGTTGATTACTATTC returned a PBM binding z-score of -0.336.

GGAACGAGGGCGTTCGAGTTGATAGCATGGCGAT returned a PBM binding z-score of -0.797.

In turn, CAGCCTAGGTCTGGGCCAGTATAGGAGGAACGTT gave a PBM binding z-score of -0.961.

For GGAGACAGGTGAAACGCAGGTAACTCAGGGTGGC, the PBM binding z-score is -0.000912.

In turn, TAGCCTAGGTCATGGGCCGGTATACCACGCGAAC gave a PBM binding z-score of 2.46.

Consider CAAACTCGGTCACAGAGGTCAAAGTCCGTGCGTA, for which the PBM binding z-score stood at 5.58.

Sequence CCTACTGCGCCACGAAAGGTCATTGATTCAGTGA gave a PBM binding z-score of 1.98.

On to GCGTACGGGTCAAAGGTTATAGCATGAATAGAAT, for which the PBM binding z-score amounted to 9.27.

CCATACGGGTCACGAGGTTATAGCACGACGAGCG displayed a PBM binding z-score of 5.37.

For the sequence TCATATAGGTAAATGCTAGGTGAAATTCCGATCT, the PBM binding z-score came to 3.3.

Turning to CGAACGAGGGGATGAGTTGATAGCAAATGCCGAT, the PBM binding z-score was -0.23.

For GCATATAGGTGATACAAGGTGAAAGTCCGATTGT, the PBM binding z-score worked out at 1.33.

In the case of CCGACTGCGGCAAAGGTTACCATACTCAGTACGA, the PBM binding z-score was 4.38.

ACTATTAGTTGTGACGAGGGCAACCGATAGGTTG returned a PBM binding z-score of 0.259.

As to TCGAGTAGGTTACCAATGGGGCATTCCGCTTTCT, the PBM binding z-score came out at 0.974.
